This is part of a sample that, as a whole, favours compounds with a hit. Of some 79,000 tested, about 15% had one in any assay. Unmarked numbers belong to inactive results. Activity calls are given as the source filed them. Rule as the data show it: active = growth inhibition above about 70%; inactive = the rest.
Experiments:
[1] = NCI Yeast Anticancer Drug Screen. Data for the rad50 strain (AID 155);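 also: 0% = growth of vehicle-only cultures of the same strain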; details: S. cerevisiae rad50 strain growth inhibition, active compounds read high
In short: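 Relative growth inhibition (compound vs vehicle) was measured in yeast with a defined repair-gene alteration.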

[2] = NCI Yeast Anticancer Drug Screen. Data for the mec2-1 strain (AID 157); details: S. cerevisiae mec2-1 strain, active compounds read high
In short: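 mec2-1 yeast strain, carrying an alteration in DNA damage repair or cell cycle control, was exposed to compounds; growth inhibition was measured relative to vehicle-treated controls.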

[3] = NCI Yeast Anticancer Drug Screen. Data for the sgs1 mgt1 strain (AID 161);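 also: 0% = growth of cultures given vehicle only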; details: S. cerevisiae sgs1 mgt1 strain, active compounds read high
In short: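 Growth of a repair-deficient yeast mutant was monitored after compound treatment and expressed as inhibition relative to vehicle-treated cultures.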

[4] = NCI Yeast Anticancer Drug Screen. Data for the cln2 rad14 strain (AID 165);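 also: 0% = growth equal to vehicle treated cultures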; details: S. cerevisiae cln2 rad14 strain, active compounds read high
In short: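 Yeast carrying cln2 and rad14 alterations (cell cycle control and DNA damage repair) were exposed to compounds. Growth inhibition was measured against vehicle-treated controls.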

[5] = NCI Yeast Anticancer Drug Screen. Data for the bub3 strain (AID 167); details: S. cerevisiae bub3 mutant strain, active compounds read high
In short: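 Screening used yeast with an engineered genetic alteration affecting cell cycle control. Compound-exposed cultures were compared with vehicle cultures, and reduced growth was taken as inhibition.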

[6] = NCI Yeast Anticancer Drug Screen. Data for the mlh1 rad18 strain (AID 175); details: S. cerevisiae mlh1 rad18 strain growth inhibition, active compounds read high
In short: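 Growth inhibition of the yeast strain was measured after compound exposure and expressed relative to vehicle-treated controls. The strain carries defined defects in DNA damage repair.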

[7] = at 5.0 µM (retest, dose inferred, filed as 0.5)
[8] = at 50.0 µM (retest, dose inferred, filed as 5.0)

Structure (SMILES) | growth inhibition [1, 7] [%] | growth inhibition [1, 8] | growth inhibition ([1]; at 50.0 µM) | growth inhibition [2, 7] | growth inhibition [2, 8] | growth inhibition ([2]; at 50.0 µM) | growth inhibition [3, 7] [%] | growth inhibition [3, 8] | growth inhibition ([3]; at 50.0 µM) | growth inhibition [4, 7] [%] | growth inhibition [4, 8] | growth inhibition ([4]; at 50.0 µM) | growth inhibition [5, 7] | growth inhibition [5, 8] | growth inhibition ([5]; at 50.0 µM) | growth inhibition [6, 7] | growth inhibition [6, 8] | growth inhibition ([6]; at 50.0 µM)
CC(C)OC(=O)c1ccc(NCc2cc(O)ccc2O)cc1Cl | 61 | 99% (active) | 89.8% (active) | 41% | 99% (active) | 90.3% (active) | 55 | 99% (active) | 91.6% (active) | 63 | 100% (active) | 89.5% (active) | 53% | 100% (active) | 88.9% (active) | 49% | 98% (active) | 88% (active)
O=C(Nc1ccccc1F)C(Br)C(Br)c1ccccc1 (configuration not stated) | 6 | 97% (active) | 98.6% (active) | 8% | 90% (active) | 99% (active) | 23 | 97% (active) | 99.4% (active) | 6 | 36% | 99.1% (active) | -1% | 95% (active) | 99% (active) | 29% | 95% (active) | 98.9% (active)
CCOC(=O)C(=CNC(=S)Nc1c(CC)cccc1C(C)(C)C)C(=O)OCC | 6 | 74% (active) | 85.2% (active) | -13% | 44% | 75.5% (active) | -2 | 27% | 77% (active) | 1 | 52% | 76.3% (active) | -11% | 58% | 84.2% (active) | -11% | 67% | 86.8% (active)
CC(C)C(=O)OCC(C)(C)C1OCC(C)(C)C(C(C)C)O1 (configuration not stated) | 11 | -9% | -5.55% | 97% (active) | 5% | -3.85% | 12 | 3% | -1.55% | -19 | -6% | 9% | 98% (active) | 0% | 1.15% | 88% (active) | -13% | 4.85%
CN(C)CC(C)(C)/C(=N\Nc1ccccc1)c1ccccc1 | 6 | 82% (active) | 5.6% | 3% | 86% (active) | -5.2% | 51 | 95% (active) | 4.55% | 25 | 62% | 38.9% | 30% | 93% (active) | 98% (active) | 22% | 80% (active) | 33%
C(=N\Nc1ccc2ccccc2n1)/c1ccccn1.CC(=O)[O-].CC(=O)[O-].[Zn+2] | -4 | 2% | 16.7% | 2% | -2% | 39.3% | -3 | -3% | 84.3% (active) | -3 | 0% | -19.6% | -1% | -1% | 18.3% | 2% | 0% | 57.4%
NC(=O)/C(=N\NC(=O)c1cc2ccccc2cc1O)C1C(=O)N(c2ccccc2)N=C1N (configuration not stated) | 15 | 15% | 71.5% (active) | 6% | 6% | 43.4% | 7 | 7% | 20.7% | 16 | 16% | 11.7% | 2% | 2% | 50.1% | 25% | 25% | 67.4%
CC(=O)C1C(S)CC2C3CC=C4CC(O)CCC4(C)C3CCC21C (configuration not stated) | 1 | 98% (active) | 98.8% (active) | 7% | 98% (active) | 98.5% (active) | -8 | 98% (active) | 98.7% (active) | -7 | 98% (active) | 98% (active) | 8% | 98% (active) | 50.9% | 0% | 98% (active) | 98.8% (active)
COc1ccc([C@H]2c3cc4c(cc3OC(O)(CO)[C@H]2C(=O)O)OCO4)c(OC)c1 (some centres not stated) (tested in a mixture with another compound) | 9 | 63% | 57% | 15% | 48% | 48.4% | 0 | 44% | 44.1% | 0 | 35% | 28% | -5% | 76% (active) | 54.5% | 6% | 86% (active) | 80.5% (active)
CC(=O)/C(=C\c1ccccc1Cl)C(=O)CCN(C)C | -35 | 93% (active) | 37.4% | 8% | 96% (active) | 38.1% | 0 | 94% (active) | 74% (active) | 6 | 97% (active) | 20.6% | 7% | 97% (active) | 18.4% | -17% | 97% (active) | 80.8% (active)
CCS(CC)(CC)CC1CCCC2=CCC(P(=O)(c3ccccc3)c3ccccc3)CC21 (configuration not stated) | 5 | 5% | 87.2% (active) | 18% | 18% | 78.7% (active) | 11 | 11% | 87.8% (active) | 5 | 5% | 24.2% | -8% | -8% | 67.8% | -9% | -9% | 71.7% (active)
O=Nc1cc(-c2ccccc2)c2ccccc2c1O | 14 | 86% (active) | -2.65% | 14% | 96% (active) | 31.9% | 6 | 93% (active) | -10.4% | 15 | 97% (active) | 97.5% (active) | 22% | 95% (active) | 97.4% (active) | 23% | 96% (active) | 2.45%
CN(C)CCCNc1ccc2c(=O)n(CCN(C)C)c(=O)n3c4ccccc4c(=O)c1c23 | 42 | 69% | 71.7% (active) | 29% | 33% | 55% | 28 | 18% | 26.2% | 40 | 24% | 58.6% | 61% | 37% | 40.9% | 55% | 61% | 25.4%
Oc1cc2ccccc2c2ccccc12 | 0 | 93% (active) | 99.2% (active) | 2% | 83% (active) | 99.2% (active) | 4 | 87% (active) | 98.9% (active) | -15 | 97% (active) | 98.5% (active) | 16% | 96% (active) | 99.2% (active) | 6% | 93% (active) | 98.9% (active)
COc1cc2c(cc1O)C1Cc3ccc(OC)c(O)c3C(C2)N1C (configuration not stated) | 22 | 21% | 66.3% | 22% | 10% | -3.45% | 16 | 13% | -4.65% | 22 | 19% | -5.45% | 16% | 24% | -5.65% | 23% | 20% | -68%
COc1ccc(C(=O)C(CCC(=O)/C=C/c2ccccc2)S(C)(=O)=O)cc1 (configuration not stated) | 8 | 10% | 9.25% | -12% | 15% | 3.5% | 5 | 13% | 17.2% | 2 | -8% | 39.9% | -7% | 6% | 0.7% | 0% | -5% | 2.4%
Cn1c(N)c(NC(=O)CCl)c(=O)n(C)c1=O | 21 | 20% | 16.4% | 3% | 5% | -5.8% | -13 | -2% | -16.9% | 1 | 2% | 12.8% | 8% | 7% | -2.45% | 7% | 0% | 16.9%
Cc1ccc(O)c(Cc2ccccc2Cl)c1 | -2 | 99% (active) | 99.3% (active) | -7% | 99% (active) | 99.3% (active) | -4 | 98% (active) | 99.5% (active) | -19 | 99% (active) | 99% (active) | -13% | 99% (active) | 92.7% (active) | -5% | 99% (active) | 99% (active)
CCOC(=O)CC(NC(=O)c1[nH]cnc1/N=N/N(C)C)C(=O)OCC (configuration not stated) | -24 | 95% (active) | 89.1% (active) | -8% | 97% (active) | 91.5% (active) | -16 | 95% (active) | 90.6% (active) | -11 | 96% (active) | 91% (active) | -12% | 97% (active) | 91.8% (active) | -24% | 97% (active) | 78% (active)

Source: PubChem BioAssay (NCI)
